# Laboratory results: the supplement of paper PMC4466140
# What was measured:
# Assay in all cases: SPOT peptide array binding signal intensity (averaged, normalized) (arbitrary units (background-subtracted, floor 0; scale differs between SH3 domains)); higher = stronger binding of the SH3 domain to the peptide
# AgAbp1 = molecular target: AgAbp1
# Procedure, shortened: (§1)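 Four yeast species supplied the SH3 domains, which were expressed as GST fusions in E. coli BL21(DE3) and purified on glutathione Sepharose. Incubation with cellulose membranes carrying synthetic 15-mer peptides, cysteines exchanged for serines, ran overnight at 4°C at 10 μg/ml in TBS-based blocking buffer. Binding signal is reported as normalized, background-subtracted spot intensity averaged over replicates, in arbitrary units not shared between domains.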
# AgBbc1 = molecular target: AgBbc1
# Procedure, shortened: as §1
# AgBem1-D1 = molecular target: AgBem1-D1
# Procedure, shortened: as §1
# AgBzz1-D1 = molecular target: AgBzz1-D1
# Procedure, shortened: as §1
# AgBzz1-D2 = molecular target: AgBzz1-D2
# Procedure, shortened: as §1
# AgCyk3 = molecular target: AgCyk3
# Procedure, shortened: as §1
# AgFus1 = molecular target: AgFus1
# Procedure, shortened: as §1
# AgHof1 = molecular target: AgHof1
# Procedure, shortened: as §1
# AgHse1 = molecular target: AgHse1
# Procedure, shortened: as §1
# AgLsb1 = molecular target: AgLsb1
# Procedure, shortened: as §1
# AgLsb4 = molecular target: AgLsb4
# Procedure, shortened: as §1
# AgMyo5 = molecular target: AgMyo5
# Procedure, shortened: as §1
# AgNbp2 = molecular target: AgNbp2
# Procedure, shortened: as §1
# AgRvs167 = molecular target: AgRvs167
# Procedure, shortened: as §1
# AgSho1 = molecular target: AgSho1
# Procedure, shortened: as §1
# AgSla1-D1-D2 = molecular target: AgSla1-D1-D2
# Procedure, shortened: as §1
# AgSla1-D3 = molecular target: AgSla1-D3
# Procedure, shortened: as §1
# CaAbp1-D1 = molecular target: CaAbp1-D1
# Procedure, shortened: as §1
# CaAbp1-D2 = molecular target: CaAbp1-D2
# Procedure, shortened: as §1
# CaBbc1 = molecular target: CaBbc1
# Procedure, shortened: as §1
# CaBem1-D1 = molecular target: CaBem1-D1
# Procedure, shortened: as §1
# CaBzz1-D1 = molecular target: CaBzz1-D1
# Procedure, shortened: as §1
# CaBzz1-D2 = molecular target: CaBzz1-D2
# Procedure, shortened: as §1
# CaCyk3 = molecular target: CaCyk3
# Procedure, shortened: as §1
# CaFus1 = molecular target: CaFus1
# Procedure, shortened: as §1
# CaHof1 = molecular target: CaHof1
# Procedure, shortened: as §1
# CaHse1 = molecular target: CaHse1
# Procedure, shortened: as §1
# CaLsb1 = molecular target: CaLsb1
# Procedure, shortened: as §1
# CaLsb4 = molecular target: CaLsb4
# Procedure, shortened: as §1
# CaMyo5 = molecular target: CaMyo5
# Procedure, shortened: as §1
# CaNbp2 = molecular target: CaNbp2
# Procedure, shortened: as §1
# CaRvs167 = molecular target: CaRvs167
# Procedure, shortened: as §1
# CaRvs167-3 = molecular target: CaRvs167-3
# Procedure, shortened: as §1
# CaSho1 = molecular target: CaSho1
# Procedure, shortened: as §1
# CaSla1-D1-D2 = molecular target: CaSla1-D1-D2
# Procedure, shortened: as §1
# CaSla1-D3 = molecular target: CaSla1-D3
# Procedure, shortened: as §1
# ScAbp1 = molecular target: ScAbp1
# Procedure, shortened: as §1
# ScBbc1 = molecular target: ScBbc1
# Procedure, shortened: as §1
# ScBem1-D1 = molecular target: ScBem1-D1
# Procedure, shortened: as §1
# ScBzz1-D1 = molecular target: ScBzz1-D1
# Procedure, shortened: as §1
# ScBzz1-D2 = molecular target: ScBzz1-D2
# Procedure, shortened: as §1
# ScCyk3 = molecular target: ScCyk3
# Procedure, shortened: as §1
# ScFus1 = molecular target: ScFus1
# Procedure, shortened: as §1
# ScHof1 = molecular target: ScHof1
# Procedure, shortened: as §1
# ScHse1 = molecular target: ScHse1
# Procedure, shortened: as §1
# ScLsb1 = molecular target: ScLsb1
# Procedure, shortened: as §1
# ScLsb2 = molecular target: ScLsb2
# Procedure, shortened: as §1
# ScLsb3 = molecular target: ScLsb3
# Procedure, shortened: as §1
# ScLsb4 = molecular target: ScLsb4
# Procedure, shortened: as §1
# ScMyo3 = molecular target: ScMyo3
# Procedure, shortened: as §1
# ScMyo5 = molecular target: ScMyo5
# Procedure, shortened: as §1
# ScNbp2 = molecular target: ScNbp2
# Procedure, shortened: as §1
# ScPex13 = molecular target: ScPex13
# Procedure, shortened: as §1
# ScRvs167 = molecular target: ScRvs167
# Procedure, shortened: as §1
# ScSho1 = molecular target: ScSho1
# Procedure, shortened: as §1
# ScSla1-D1-D2 = molecular target: ScSla1-D1-D2
# Procedure, shortened: as §1
# ScSla1-D3 = molecular target: ScSla1-D3
# Procedure, shortened: as §1
# SpAbp1-D1 = molecular target: SpAbp1-D1
# Procedure, shortened: as §1
# SpBbc1 = molecular target: SpBbc1
# Procedure, shortened: as §1
# SpBzz1-D1 = molecular target: SpBzz1-D1
# Procedure, shortened: as §1
# SpBzz1-D2 = molecular target: SpBzz1-D2
# Procedure, shortened: as §1
# SpCyk3 = molecular target: SpCyk3
# Procedure, shortened: as §1
# SpHof1 = molecular target: SpHof1
# Procedure, shortened: as §1
# SpHof1-2 = molecular target: SpHof1-2
# Procedure, shortened: as §1
# SpHof1-3 = molecular target: SpHof1-3
# Procedure, shortened: as §1
# SpHse1 = molecular target: SpHse1
# Procedure, shortened: as §1
# SpLsb1 = molecular target: SpLsb1
# Procedure, shortened: as §1
# SpLsb4 = molecular target: SpLsb4
# Procedure, shortened: as §1
# SpMyo1 = molecular target: SpMyo1
# Procedure, shortened: as §1
# SpNbp2 = molecular target: SpNbp2
# Procedure, shortened: as §1
# SpPex13 = molecular target: SpPex13
# Procedure, shortened: as §1
# SpRvs167 = molecular target: SpRvs167
# Procedure, shortened: as §1
# SpSla1-D1-D2 = molecular target: SpSla1-D1-D2
# Procedure, shortened: as §1
# SpSla1-D3 = molecular target: SpSla1-D3
# Procedure, shortened: as §1
binder,measurement,setting,value
RNNRPVPPPPPMRTT,SPOT peptide array binding signal intensity,AgAbp1,9
same,SPOT peptide array binding signal intensity,AgBbc1,519
same,SPOT peptide array binding signal intensity,AgBem1-D1,129
same,SPOT peptide array binding signal intensity,AgBzz1-D1,232
same,SPOT peptide array binding signal intensity,AgBzz1-D2,117
same,SPOT peptide array binding signal intensity,AgCyk3,15
same,SPOT peptide array binding signal intensity,AgFus1,11
same,SPOT peptide array binding signal intensity,AgHof1,95.5
same,SPOT peptide array binding signal intensity,AgHse1,23
same,SPOT peptide array binding signal intensity,AgLsb1,27
same,SPOT peptide array binding signal intensity,AgLsb4,131
same,SPOT peptide array binding signal intensity,AgMyo5,72.2
same,SPOT peptide array binding signal intensity,AgNbp2,59.5
same,SPOT peptide array binding signal intensity,AgRvs167,76.8
same,SPOT peptide array binding signal intensity,AgSho1,5
same,SPOT peptide array binding signal intensity,AgSla1-D1-D2,6
same,SPOT peptide array binding signal intensity,AgSla1-D3,21.5
same,SPOT peptide array binding signal intensity,CaAbp1-D1,53.5
same,SPOT peptide array binding signal intensity,CaAbp1-D2,11
same,SPOT peptide array binding signal intensity,CaBbc1,724
same,SPOT peptide array binding signal intensity,CaBem1-D1,108
same,SPOT peptide array binding signal intensity,CaBzz1-D1,5240
same,SPOT peptide array binding signal intensity,CaBzz1-D2,1310
same,SPOT peptide array binding signal intensity,CaCyk3,247
same,SPOT peptide array binding signal intensity,CaFus1,69
same,SPOT peptide array binding signal intensity,CaHof1,9.5
same,SPOT peptide array binding signal intensity,CaHse1,3
same,SPOT peptide array binding signal intensity,CaLsb1,2
same,SPOT peptide array binding signal intensity,CaLsb4,541
same,SPOT peptide array binding signal intensity,CaMyo5,34
IKTRSVPKIPSIESV,SPOT peptide array binding signal intensity,AgAbp1,9
same,SPOT peptide array binding signal intensity,AgBbc1,78.8
same,SPOT peptide array binding signal intensity,AgBem1-D1,40
same,SPOT peptide array binding signal intensity,AgBzz1-D1,24.5
same,SPOT peptide array binding signal intensity,AgBzz1-D2,33.5
same,SPOT peptide array binding signal intensity,AgCyk3,1
same,SPOT peptide array binding signal intensity,AgFus1,4
same,SPOT peptide array binding signal intensity,AgHof1,27.8
same,SPOT peptide array binding signal intensity,AgHse1,19.5
same,SPOT peptide array binding signal intensity,AgLsb1,71
same,SPOT peptide array binding signal intensity,AgLsb4,873
same,SPOT peptide array binding signal intensity,AgMyo5,0.75
same,SPOT peptide array binding signal intensity,AgNbp2,2650
same,SPOT peptide array binding signal intensity,AgRvs167,12.7
same,SPOT peptide array binding signal intensity,AgSho1,3
same,SPOT peptide array binding signal intensity,AgSla1-D1-D2,≤ 0
same,SPOT peptide array binding signal intensity,AgSla1-D3,≤ 0
same,SPOT peptide array binding signal intensity,CaAbp1-D1,182
same,SPOT peptide array binding signal intensity,CaAbp1-D2,82
same,SPOT peptide array binding signal intensity,CaBbc1,604
same,SPOT peptide array binding signal intensity,CaBem1-D1,0.5
same,SPOT peptide array binding signal intensity,CaBzz1-D1,197
same,SPOT peptide array binding signal intensity,CaBzz1-D2,245
same,SPOT peptide array binding signal intensity,CaCyk3,85.5
same,SPOT peptide array binding signal intensity,CaFus1,32.5
same,SPOT peptide array binding signal intensity,CaHof1,≤ 0
same,SPOT peptide array binding signal intensity,CaHse1,5
same,SPOT peptide array binding signal intensity,CaLsb1,≤ 0
same,SPOT peptide array binding signal intensity,CaLsb4,1880
same,SPOT peptide array binding signal intensity,CaMyo5,1.25
same,SPOT peptide array binding signal intensity,CaNbp2,320
same,SPOT peptide array binding signal intensity,CaRvs167,339
same,SPOT peptide array binding signal intensity,CaRvs167-3,15
same,SPOT peptide array binding signal intensity,CaSho1,≤ 0
same,SPOT peptide array binding signal intensity,CaSla1-D1-D2,123
same,SPOT peptide array binding signal intensity,CaSla1-D3,≤ 0
same,SPOT peptide array binding signal intensity,ScAbp1,11
same,SPOT peptide array binding signal intensity,ScBbc1,37.8
same,SPOT peptide array binding signal intensity,ScBem1-D1,38.5
same,SPOT peptide array binding signal intensity,ScBzz1-D1,26
same,SPOT peptide array binding signal intensity,ScBzz1-D2,13
same,SPOT peptide array binding signal intensity,ScCyk3,≤ 0
same,SPOT peptide array binding signal intensity,ScFus1,≤ 0
same,SPOT peptide array binding signal intensity,ScHof1,16.2
same,SPOT peptide array binding signal intensity,ScHse1,26
same,SPOT peptide array binding signal intensity,ScLsb1,4
same,SPOT peptide array binding signal intensity,ScLsb2,61
same,SPOT peptide array binding signal intensity,ScLsb3,4820
same,SPOT peptide array binding signal intensity,ScLsb4,1030
same,SPOT peptide array binding signal intensity,ScMyo3,4.5
same,SPOT peptide array binding signal intensity,ScMyo5,7
same,SPOT peptide array binding signal intensity,ScNbp2,3220
same,SPOT peptide array binding signal intensity,ScPex13,633
same,SPOT peptide array binding signal intensity,ScRvs167,2950
same,SPOT peptide array binding signal intensity,ScSho1,25.5
same,SPOT peptide array binding signal intensity,ScSla1-D1-D2,146
same,SPOT peptide array binding signal intensity,ScSla1-D3,38.5
same,SPOT peptide array binding signal intensity,SpAbp1-D1,5
same,SPOT peptide array binding signal intensity,SpBbc1,28.8
same,SPOT peptide array binding signal intensity,SpBzz1-D1,236
same,SPOT peptide array binding signal intensity,SpBzz1-D2,0.5
same,SPOT peptide array binding signal intensity,SpCyk3,≤ 0
same,SPOT peptide array binding signal intensity,SpHof1,6
same,SPOT peptide array binding signal intensity,SpHof1-2,9
same,SPOT peptide array binding signal intensity,SpHof1-3,150
same,SPOT peptide array binding signal intensity,SpHse1,≤ 0
same,SPOT peptide array binding signal intensity,SpLsb1,24.2
same,SPOT peptide array binding signal intensity,SpLsb4,6060
same,SPOT peptide array binding signal intensity,SpMyo1,11.5
same,SPOT peptide array binding signal intensity,SpNbp2,≤ 0
same,SPOT peptide array binding signal intensity,SpPex13,≤ 0
same,SPOT peptide array binding signal intensity,SpRvs167,1930
same,SPOT peptide array binding signal intensity,SpSla1-D1-D2,4
same,SPOT peptide array binding signal intensity,SpSla1-D3,1
